From PubChem BioAssay AID652054 (National Center for Advancing Translational Sciences (NCATS), 2013)
Hit rate of the full screen: of about 360,000 compounds, about 9,100 (2.5%) were called active. Another 4% or so got no clear call; they are omitted. Shown is part of a subset that was picked to be rich in actives. Values without a mark were called inactive. No stated cut-off is given here; in the data, active means max response below about -50%; inconclusive means no clear call, values can overlap the other calls; inactive means above that.

The molecules below were run against D(3) dopamine receptor (Homo sapiens) (UniProt P35462) (assay: qHTS of D3 Dopamine Receptor Antagonist: qHTS). Conditions: D3R cells, DiscoveRx beta-arrestin luminescence, antagonist mode; active compounds read low.
Sequence of D(3) dopamine receptor (Homo sapiens) (P35462 whole entry, looked up): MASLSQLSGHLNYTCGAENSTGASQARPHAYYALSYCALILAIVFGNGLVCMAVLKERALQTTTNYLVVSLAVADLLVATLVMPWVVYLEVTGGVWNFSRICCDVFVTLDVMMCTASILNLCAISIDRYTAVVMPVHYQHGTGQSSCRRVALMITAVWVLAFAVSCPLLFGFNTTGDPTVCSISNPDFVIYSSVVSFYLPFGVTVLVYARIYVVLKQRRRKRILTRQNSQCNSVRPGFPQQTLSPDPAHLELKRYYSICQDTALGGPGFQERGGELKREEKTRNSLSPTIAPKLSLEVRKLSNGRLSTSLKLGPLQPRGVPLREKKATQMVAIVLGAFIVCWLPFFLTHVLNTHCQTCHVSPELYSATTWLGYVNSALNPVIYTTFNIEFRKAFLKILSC
Description: D3 DARs represent a very important target for the treatment of several neuropsychiatric disorders. Indeed, one of the most promising therapeutic applications for the D3 DAR is in the area of addiction and related disorders. […] These findings have been observed with a number of addictive substances including cocaine, amphetamine, nicotine, and alcohol. […] Antagonism of the D3 DAR may also be therapeutic in the treatment of schizophrenia or psychosis. […] Since the D3 DAR is expressed in areas of the CNS associated with the control of mood and emotion, it has been hypothesized that selective antagonism of the D3 DAR may be effective in treating psychosis without inducing the motor side effects typically seen with D2 DAR antagonists.
This part of the project aims to discover novel antagonist.
NIH Chemical Genomics Center [NCGC]
NIH Molecular Libraries Probe Centers Network [MLPCN]
Assay Submitter (PI): David Sibley, NINDS
Freshly passaged cells are plated in 1536 well white, solid bottom plates at a density of 1500 cells/well in 3microl of complete media. After an overnight incubation at 37 degrees C in 5% CO2, cells are loaded with 23nl of test compound from the compound library (as well as dopamine controls) using a 1536 pintool and incubated at 37 degrees C for 90 minutes. Two microliters of DiscoveRx reagent is then added to all cells, and they are incubated for an additional 30 - 60 minutes at room temperature. Following incubation, luminescence is measured on a ViewLux CCD-based luminometer reader using a 20 sec exposure time.
On the % scale 0 is the no-effect control and ±100 the full control effect.

| Compound | max response, negative = inhibition |
| --- | --- |
| O=C(Nc1ccc(Cl)c(C(F)(F)F)c1)C1Cc2c(-c3ccccc3Oc3ccccc3)ccnc2O1 (stereo not given) | 0% |
| OC(c1ccccc1)(c1ccccc1)C1CCN(CCCOc2ccccc2)CC1 | -8.6% |
| COC(=O)CN1C(C)=Nc2ccc(Br)cc2C1c1ccccc1 (stereo not given) | -64% (active) |
| Cc1cc(=O)oc2cc(NC(=O)C3CC(=O)N(Cc4ccccc4)C3)ccc12 (stereo not given) | -60.6% (active) |
| CC1(C(=O)NS(=O)(=O)c2ccc(C#N)cc2)CCN1C(=O)CC1CCCC1 (stereo not given) | -19% |
| CC(C)CC1C(=O)N(Cc2cn(CC3CCCCC3)nn2)CCS(=O)(=O)N1Cc1ccc(-c2ccc(Cl)cc2)cc1 (stereo not given) | -20.8% |
| CC(C)NC(=O)Nc1ccc2c(c1)C(=O)N([C@H](C)CO)C[C@H](C)[C@@H](CN(C)Cc1ccc(C(F)(F)F)cc1)OCCCC[C@@H](C)O2 | -28.7% |
| CC1CC(C)CN(CCOc2cccc3ccccc23)C1 (stereo not given) | -86.3% (active) |
| CC(C)(C)N1C(=O)[C@H]2[C@@H](c3ccc(Br)cc3)N3C(=O)N(c4cccc(Cl)c4)C(=O)[C@@]3(C)[C@H]2C1=O | -1.37% |
| CN1OC[C@@H]2CN(C(=O)c3cccnc3)[C@H](c3ccc(N4CCCCC4)cc3)C[C@@H]21 | 33.1% |
| Cc1cc(C)n(-c2nnc(N3CCN(c4ccccc4)CC3)nn2)n1 | -8.33% |
| Cc1nnc(SCC(=O)Nc2cccc(N)c2)n1-c1ccccc1 | 9.89% |
| COc1ccc(C(CNC(=O)c2ccc(S(=O)(=O)Nc3ccccc3C)cc2)N2CCOCC2)cc1 (stereo not given) | -0.45% |
| CCc1ccc2c(c1)NC(=O)C2(C)Cc1ccc(OC(F)(F)F)cc1 (stereo not given) | 16.6% |
| O=C(NCc1ccccc1Cl)c1csc([C@@H]2O[C@H](CO)[C@@H](O)[C@H]2O)n1 | 0% |
| CCCC(c1nnnn1C(C)(C)C)N1CCN(Cc2ccccc2)CC1 (stereo not given) | -5.41% |
| COC(=O)[C@H]1C[C@H](OC(=O)NCc2ccccc2)[C@@]2(O)CN(S(=O)(=O)c3ccc(C)cc3)CC2[C@H]1C(=O)OC (stereo not given in full) | -0.452% |
| CCOC(=O)C1=CC[C@@H](c2ccccc2)N(S(=O)(=O)c2ccc(C)cc2)[C@H]1c1ccc(CC)cc1 | 4.64% |
| N/C(=N\OC(=O)Nc1ccccc1)c1ccno1 | -63.2% (active) |
| CN(CCO)C(=O)c1nc[nH]c1C(=O)N(C)Cc1ccccc1 | -16.2% |
| CC(C)c1ccc(CC(=O)N2CCC2(C)C(=O)NS(=O)(=O)c2ccc(C(C)(C)C)cc2)cc1 (stereo not given) | 22.2% |
| COc1ccc([C@H]2CC(=O)C=C(c3ccc(C)cc3)C2)cc1 | -60.5% (active) |
| O=C(/C(=C/c1cccc(Cl)c1)c1nc2ccccc2[nH]1)c1ccccc1 | -87.4% (active) |
| CC(=O)Nc1ccc(S(=O)(=O)N2CCN(CCCOc3cc(C)ccc3C)CC2)cc1 | 15.6% |
| O=C(NCc1cccs1)c1ccc(Br)o1 | 11.4% |
